HT1080 IDH1KD tx – kills HT-1080 cells with IDH1 knockdown. 2% of 360,000 active. Potency, µM (top dose mostly 46.1 µM), without a hit: at the highest dose activity, negative = toxicity, actives largely listed as cytotoxic. HT-1080 IDH1 knockdown viability, ATP luminescence, 48 h;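 note: 0% = DMSO wells and -100% = cell-free medium wells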
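CellTiter-Glo luminescence after 48 h compound exposure at 37 degrees C of IDH1-knockdown HT-1080 cells in 5% FBS RPMI. %Activity scaled between DMSO wells and cell-free media wells, with curves fitted and assigned curve classes.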
HT1080NT lethal – kills 2HG-producing HT-1080-NT fibrosarcoma cells; 1.6% of 360,000 active; HT-1080-NT fibrosarcoma viability, CellTiter-Glo ATP luminescence, 48 h; AID 686970; Potency, µM (series often up to 46.1 µM), inactives show at the top dose activity, negative = less viability, hits mostly cytotoxic;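 note: NT is the 2HG producing partner of a matched IDH1 knockdown line; 0% = DMSO-treated cells and -100% = media-only wells without cells; nearly all actives have a fitted effect of over 55% in size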
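A 48-hour cytotoxicity screen used HT-1080-NT cells plated 2 hours before compound delivery. ATP-based CellTiter-Glo luminescence measured viability, normalized to DMSO and no-cell controls.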
KB-V1 MDR tox – kills drug-selected multidrug resistant KB-V1 cells; KB-V1 MDR cells viability, CellTiter-Glo, 72 h; Potency, µM (doses to about 46.1 µM), usual class: cytotoxic; 3.4% of 400,000 active; AID 1347076; note: % is set by controls: 0 for no effect and ±100 for the full control effect; nearly all actives have a fitted effect of over 60% in size
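Following 72 h at 37 degrees C with compound, KB-V1 cell viability was read by CellTiter-Glo luminescence, medium being phenol-red-free DMEM plus 10% FBS; concentration-response parameters came from normalized, curve-fitted qHTS data.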
ATXN viability – reduces viability in counter-screen for ATXN expression inhibitors | 0.49% of 400,000 active | Potency, µM (top dose mostly 56.7 µM), most hits filed as cytotoxic | AID 651635 | S2 cells (HEK-293 line with an ATXN2-luciferase reporter) viability, CellTiter-Fluor protease fluorescence, 24 h; note: nearly all actives have a fitted effect of over 40% in size
KB-3-1 cytotox – KB-3-1 parental cell cytotoxicity | KB-3-1 viability, CellTiter-Glo ATP luminescence, 72 h | Potency, µM (top dose mostly 46.1 µM), actives largely listed as cytotoxic | 1.4% of 400,000 active | AID 1347075; note: % is set by controls: 0 for no effect and ±100 for the full control effect; nearly all actives have a fitted effect of over 60% in size
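72 h, 37 °C compound treatment of KB-3-1 parental cells; CellTiter-Glo added, 10 min, luminescence read. Data corrected against DMSO-only plates and normalized before curve fitting.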
ATXN2 expr inh – inhibitors of ATXN2 expression; HEK-293 ATXN2-luciferase reporter, luminescence, 24 h; Potency, µM (titrated, usually from 57 µM), inactives show at the top dose activity change, negative = inhibition, hits mostly inhibitors; 0.72% of 360,000 active; AID 1745845; note: % is set by controls: 0 for no effect and ±100 for the full control effect; nearly all actives have a fitted effect of over 55% in size
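ATXN2-luciferase reporter cells (luciferase flanked by upstream and downstream ATXN2 gene portions) were treated 24 h at 37 °C with compounds at up to 57 uM. SteadyGlo luminescence gave expression; GF-AFC fluorescence gave viability.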
* = called active by the depositor; i = inactive; ? = inconclusive; . = no result given; [ ] = another dose, or the depositor's remark. A selection: hits, their analogues and other compounds. The true share with any hit is near 6.2%. Calls come from the whole dose curve; as a rule, active = well fitted curve in the direction sought with a large enough effect; inconclusive = small, poorly fitted or top-dose-only effect, or another doubt; inactive = no such curve, though single readings can be large; an effect the other way counts as inactive or inconclusive. Potency is the fitted concentration of half-maximal effect.

SMILES | HT1080 IDH1KD tx | HT1080NT lethal | KB-V1 MDR tox | ATXN viability | KB-3-1 cytotox | ATXN2 expr inh
CC(C)C[C@H](NC(=O)c1[nH]cnc1C(=O)Nc1ccc(CNC(=O)OC(C)(C)C)cc1)C(=O)OCc1ccccc1 | -23.9% | ? | ? | ? | i | 28.2µM*
CN1N=C(N)c2cn(C3OC(COP(=O)(O)O)C(O)C3O)c3ncnc1c23 (stereo not given) | ? | -23.6% | ? | i | 1.84µM* | 16.5%
COC(=O)c1ccc(NC(=O)CC2C(=O)N(c3ccc(C)cc3)C(=O)N2CC(C)C)cc1 (stereo not given) | -19.0% | 3.5% | 23.1µM* | i | i | -2.6%
CCOc1cc(C)c(C(C)C)cc1S(=O)(=O)N1CC(C)OC(C)C1 (stereo not given) | -10.3% | -0.8% | ? | i | i | -7.6%
CC(C)c1ccc(NC(=O)Cn2c(=O)n(Cc3nc(-c4ccccc4)no3)c(=O)c3cc4c(cc32)OCO4)cc1 | . | . | i | i | i | 4.6%
Cc1csc[n+]1CC(=O)c1ccc(I)cc1 | . | . | i | . | i | .
COc1ccc(CNc2ccc3cc(S(=O)(=O)N4CCCCC4)ccc3n2)cc1 | . | . | i | ? | ? | -31.2%
CCN(CC)S(=O)(=O)c1ccc(-c2nnc(SCC(=O)N3c4ccccc4CC3C)o2)cc1 (stereo not given) | -2.4% | -14.8% | ? | i | i | ?
Cc1cc(=O)oc2cc(OCC(=O)N3CCCC3)c(Cl)cc12 | 18.9% | -2.7% | i | i | i | -10.2%
COc1cc(C(=O)Nc2cccc(-c3nnc(-c4ccco4)o3)c2)ccc1OC(C)=O | -25.3% | -22.0% | 20.6µM* | i | i | 13.5%
C(=N\Nc1nc2ccccc2s1)/c1cccs1 | 11.2µM* | 10µM* | ? | i | i | 42.6%
O=C1CCCc2c1cc(-c1ccccc1)n2-c1ccccc1 | ? | ? | 11.6µM* | i | 16.4µM* | 45.3%
O=C1C(Cl)=C(Nc2ccc(O)cc2)C(=O)c2ccccc21 | 16.4µM* | 6.51µM* | ? | 15.8µM* | ? | 15.8µM*
COc1cc(OC)cc(C(=O)NNC(=O)c2ccc3ccccc3n2)c1 | 20.6µM* | ? | ? | ? | ? | ?
O=C(Nc1ccc(C(F)(F)F)cc1)c1cccnc1N1CCOCC1 | ? | -7.4% | 16.4µM* | i | i | -8.3%
CC1Oc2ccccc2N(CC(=O)N2CCc3ccccc32)C1=O (stereo not given) | -2.8% | -3.2% | 14.6µM* | i | i | -2.0%
N#CC(c1nc2ccccc2nc1N1CCCC1)S(=O)(=O)c1ccccc1 (stereo not given) | 12.8% | 5.1% | 20.6µM* | ? | ? | -1.8%
Cc1ccc(N(C)S(=O)(=O)c2ccc3[nH]c4c(c3c2)CCCC4)cc1 | . | . | 18.4µM* | ? | i | -37.7%
Cc1c(C(=O)O)c(O)cc2c1C(=O)c1c(O)c([C@@H]3O[C@H](CO)[C@@H](O)[C@H](O)[C@H]3O)c(O)c(O)c1C2=O | -21.2% | -29.6% | i | 17.8µM* | i | 0.0%
Cc1cc(C(=O)COC(=O)C2=NNC(=O)CC2)c(C)n1-c1ccc(OC(F)F)cc1 | -2.8% | -2.1% | i | i | i | -7.8%
C[C@]12CCC(=O)C=C1[C@@H]1C[C@@H]1[C@H]1[C@@H]3[C@@H]4C[C@@H]4[C@@]4(CCC(=O)O4)[C@@]3(C)CC[C@@H]12 | . | . | . | i | . | ?
COc1ccc(NC(=O)CN(C)C(=O)CC2CCCC2)cc1 | 2.3% | -1.5% | i | i | i | -15.3%
COc1ccc(C2CC(=O)C=C(NCc3ccc4c(c3)OCO4)C2)cc1 (stereo not given) | -1.1% | -7.5% | ? | i | i | .
CC(=O)c1cccc(Nc2c3c(nc4nc(-c5cccs5)nn24)CCCC3)c1 | . | . | i | ? | i | -15.7%
CCCc1cc(C(=O)N/N=C/c2ccc(CC)s2)c2ccccc2n1 | 3.66µM* | ? | 5.8µM* | ? | ? | ?
SMILES | HT1080 IDH1KD tx | HT1080NT lethal | KB-V1 MDR tox | ATXN viability | KB-3-1 cytotox | ATXN2 expr inh
CCOc1ccc(NC(=O)CC(c2ccccc2)c2ccc(F)cc2)cc1 (stereo not given) | 1.1% | -1.8% | 18.4µM* | i | i | -6.8%
O=C(c1ccccc1)c1nn(-c2cccc(Cl)c2)c2nc(-c3ccccc3)cc(=O)n12 | 0.9% | -0.3% | 4.11µM* | i | ? | -14.4%
COc1cc(C(=O)Nc2ccc(-c3nnc(-c4ccco4)o3)cc2)cc(OC)c1OC | 5.1% | -0.9% | ? | i | i | -3.0%
CCCCNc1oc(-c2cccs2)nc1S(=O)(=O)c1ccccc1 | ? | 5.1% | 14.6µM* | i | ? | 17.3%
Cc1ccc(-c2nnn(CC(=O)N(c3ccc(F)cc3)C(C(=O)NC3CCCC3)c3ccco3)n2)o1 (stereo not given) | -21.9% | -29.8%[9.24 µM] | ? | i | i | -17.9%
CCCNC(=O)c1nnsc1S(=O)c1ccc(Cl)cc1 (stereo not given) | 16.4µM* | 18.4µM* | i | . | ? | ?
O=C(C[N+]12CN3CN(CN(C3)C1)C2)c1ccc(O)c(O)c1 | . | . | i | . | i | .
Cc1cccc(NC(=O)CSc2nc3ccc(NC(=O)c4ccco4)cc3s2)c1 | . | . | i | . | i | ?
COc1cccc(-c2cc3nc(NCCN4CCCC4)n(C)c(=O)c3s2)c1 | ? | ? | i | i | i | -20.7%
O=C(NCc1ccc(F)cc1)C(=O)Nc1nc(C23CC4CC(CC(C4)C2)C3)cs1 | ? | ? | 9.2µM* | i | ? | -22.6%
Nc1c(C(=O)Nc2nccs2)sc2nc(-c3cccs3)cc(C(F)(F)F)c12 | ? | ? | i | i | i | -18.6%
CCOC(=O)c1cc(-c2ccccc2)n(CCCC(=O)Nc2cccc(Cl)c2C)c1C | . | . | i | . | i | .
Cc1ccc(CNC(=O)NCc2noc3ccc(C)cc23)cc1 | . | . | i | i | i | -7.1%
COc1ccccc1C1c2ccc3ccccc3c2Oc2ncn(CCCO)c(=N)c21 (stereo not given) | 23.1µM* | 20.6µM* | i | 20µM* | i | -30.2%
C=CCOc1c(/C=N\NC(N)=O)cccc1OC | 2.0% | -4.8% | i | i | i | .
COc1ccc(/C=N/Nc2nc(Nc3ccccc3)nc(N3CCCC3)n2)cc1[N+](=O)[O-] | ? | 14.6µM* | ? | ? | i | 0.0%
Cc1ccccc1-n1c(C)nnc1SCC(=O)NCC1CCCO1 (stereo not given) | 22.4µM* | ? | i | i | i | 3.1%
O=C1CC(c2nc3ccccc3n2CCCOc2ccccc2)CN1c1ccc(F)cc1 (stereo not given) | . | . | i | 25.1µM* | ? | -28.7%
N=c1n(CCO)c2ccccc2n1Cc1ccccc1F | . | . | i | i | i | -5.0%

Screening data as filed in PubChem BioAssay.
